In PubChem BioAssay AID1159580 (chemical genetic matrix, 2015):
The whole screen tested about 5,500 compounds, of which about 2,000 (36%) were called active. Another 18% or so got no clear call; they are omitted. Cut-off read from the data, not from the text of the source: active = normalized growth mostly below about 0.91 (no sharp cut-off); inconclusive = no clear call, values can overlap the other calls; inactive = mostly above about 0.92. The list shows a part of the results.

Assay: chemical genetic growth profiling, strain panel (AID 1159580);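 note: tested at 20 µM; growth read once vehicle control cultures reached saturation at 30 °C; 1 = growth at the plate median or of vehicle wells; lower values mean less growth of the strain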
Settings: growth OD

Measured: normalized growth

CC(C)(C)c1cc(C(C)(C)C)n(-c2ccc([N+](=O)[O-])cc2)n1
inactive: S. cerevisiae deletion strains, locus YAL013W, strain DEP1, stronger effect = lower value 1.02 | S. cerevisiae deletion strains, locus YBR229C, strain ROT2, stronger effect = lower value 1.01 | S. cerevisiae deletion strains, locus YCL061C, strain MRC1, stronger effect = lower value 0.994 | S. cerevisiae deletion strains, locus YDL101C, strain DUN1, stronger effect = lower value 1.01 | S. cerevisiae deletion strains, locus YDR150W, strain NUM1, stronger effect = lower value 0.991 | S. cerevisiae deletion strains, locus YEL061C, strain CIN8, stronger effect = lower value 1.02 | S. cerevisiae deletion strains, locus YGR078C, strain PAC10, stronger effect = lower value 1.01 | S. cerevisiae deletion strains, locus YHR030C, strain SLT2, stronger effect = lower value 1.06 | S. cerevisiae deletion strains, locus YHR087W, strain rtc3, stronger effect = lower value 1.01 | S. cerevisiae deletion strains, locus YJL187C, strain SWE1, stronger effect = lower value 1 | S. cerevisiae deletion strains, locus YJR043C, strain POL32, stronger effect = lower value 1.02 | S. cerevisiae deletion strains, locus YJR075W, strain HOC1, stronger effect = lower value 0.997 | S. cerevisiae deletion strains, locus YKL190W, strain CNB1, stronger effect = lower value 0.998 | S. cerevisiae deletion strains, locus YLR039C, strain RIC1, stronger effect = lower value 1.04 | S. cerevisiae deletion strains, locus YLR058C, strain SHM2 (second series), stronger effect = lower value 1.01 | S. cerevisiae deletion strains, locus YLR085C, strain ARP6, stronger effect = lower value 1.01 | S. cerevisiae deletion strains, locus YLR262C, strain YPT6, stronger effect = lower value 1.01 | S. cerevisiae deletion strains, locus YML094W, strain GIM5, stronger effect = lower value 1.04 | S. cerevisiae deletion strains, locus YMR219W, strain ESC1, stronger effect = lower value 1 | S. cerevisiae deletion strains, locus YMR263W, strain SAP30, stronger effect = lower value 0.999 | S. cerevisiae deletion strains, locus YMR307W, strain GAS1, stronger effect = lower value 0.995 | S. cerevisiae deletion strains, locus YNL153C, strain GIM3, stronger effect = lower value 1 | S. cerevisiae deletion strains, locus YNL298W, strain CLA4 (second series), stronger effect = lower value 1.05 | S. cerevisiae deletion strains, locus YNL322C, strain KRE1, stronger effect = lower value 1 | S. cerevisiae deletion strains, locus YNR030W, strain Alg12, stronger effect = lower value 1.04 | S. cerevisiae deletion strains, locus YOL006C, strain TOP1, stronger effect = lower value 1.06 | S. cerevisiae deletion strains, locus YPL055C, strain LGE1, stronger effect = lower value 1.04 | S. cerevisiae deletion strains, locus YPL241C, strain CIN2, stronger effect = lower value 1.07 | S. cerevisiae deletion strains, locus YPR135W, strain CTF4, stronger effect = lower value 1.03 | S. cerevisiae strains, strain wild type, stronger effect = lower value 1.01
